Measured values reported in PubChem BioAssay.
Calls of active or inactive are those of the source.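 The calls were made as follows, unless noted: active = compounds lowering colon cancer cell viability after pretreatment blocking the GSK3B kinase; inactive = the rest.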

Assay: stimulators of insulin release from INS-1E, primary screen, cell-based, 5 mM glucose, NPC library (AID 1117329;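 active = compound raises insulin release from rat beta cells at 5 mM glucose, no numeric limit stated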; also: reference of the scale not given here)
Conditions: rat INS-1E insulin secretion, at 10 µM, hits give high values
For `NC(=O)CC[C@@H]1NC(=O)[C@H](Cc2ccccc2)NC(=O)[C@H](Cc2ccc(O)cc2)NC(=O)CCSSC[C@@H](C(=O)N2CCC[C@H]2C(=O)N[C@@H](CCCN=C(N)N)C(=O)NCC(N)=O)NC(=O)[C@H](CC(N)=O)NC1=O`, the insulin secretion stimulation was 0.8% (inactive).
For `NCCNc1ccc(NCCN)c2c1C(=O)c1ccncc1C2=O`, the insulin secretion stimulation was -0.4% (inactive).
With `O=C(O)Cc1ccccc1Oc1ccc(Cl)cc1Cl` the insulin secretion stimulation was 1.5% (inactive).
For `Cc1ccc(C(C)C)c(O)c1`, the insulin secretion stimulation was -3.2% (inactive).
For `CCN1/C(=C/C=C/c2sc3ccccc3[n+]2CC)Sc2ccccc21`, the insulin secretion stimulation was -0.5% (inactive).
For `CCc1cc2cc(OC)c(OC)cc2c(Cc2ccccc2)n1`, the insulin secretion stimulation was 15.8% (inactive).
With `C=C(C)C(=O)OCC(O)CO` (stereo not drawn) the insulin secretion stimulation was 2.7% (inactive).
For `CCCCCCCCCCCC(=O)OCC(O)CO` (stereo not drawn), the insulin secretion stimulation was -1.1% (inactive).
With `CN1CCN(C(=O)C2CCCCC2)CC1` the insulin secretion stimulation was 4.2% (inactive).
With `CC(=O)O[C@H]1C[C@@H]2CC[C@H]3[C@H]4C[C@H]([N+]5(C)CCCCC5)[C@@H](OC(C)=O)[C@@]4(C)CC[C@@H]3[C@@]2(C)C[C@H]1[N+]1(C)CCCCC1` the insulin secretion stimulation was -1.1% (inactive).
For `NS(=O)(=O)c1ccc(N2CCCCS2(=O)=O)cc1`, the insulin secretion stimulation was -0.3% (inactive).
For `NC(=O)NS(=O)(=O)c1ccc(Cl)cc1`, the insulin secretion stimulation was 3.4% (inactive).
For `CCOC(=O)c1cccc(N)c1`, the insulin secretion stimulation was 1.3% (inactive).
With `CCCCCCCCCCCCCCCCCC(=O)[O][Al]` the insulin secretion stimulation was 0.8% (inactive).
For `C[C@H](CCC(=O)O)[C@H]1CC[C@H]2[C@@H]3CC[C@@H]4C[C@H](O)CC[C@]4(C)[C@@H]3C[C@H](O)[C@]12C`, the insulin secretion stimulation was 1% (inactive).
For `O=C(CCOCCOCCOCCOCCC(=O)Nc1c(I)cc(I)c(C(=O)O)c1I)Nc1c(I)cc(I)c(C(=O)O)c1I`, the insulin secretion stimulation was 0.1% (inactive).
In the case of `CC(CC(C#N)(c1ccccc1)C(C)C)N(C)C` (stereo not drawn), the insulin secretion stimulation is reported as 3.4% (inactive).
In the case of `CNC(=O)c1cnn(-c2nc(N)c3ncn([C@@H]4O[C@H](CO)[C@@H](O)[C@H]4O)c3n2)c1`, the insulin secretion stimulation is reported as -0.3% (inactive).
With `O=C(O)c1cc(=O)c2c3nc4ccccc4oc-3cc(=O)c2[nH]1` the insulin secretion stimulation was -0.1% (inactive).
For `Cc1oc(=O)oc1COC(=O)[C@@H]1N2C(=O)[C@@H](NC(=O)[C@H](N)c3ccccc3)[C@H]2SC1(C)C`, the insulin secretion stimulation was -1% (inactive).
In the case of `CCCCCCCCCCCCCC[N+](C)(C)C`, the insulin secretion stimulation is reported as -0.2% (inactive).
For `COc1cc2c(cc1OC)CN(C(=O)[C@H](C)N[C@@H](CCc1ccccc1)C(=O)O)[C@H](C(=O)O)C2`, the insulin secretion stimulation was 0.4% (inactive).
For `CCOC(=O)c1cccnc1`, the insulin secretion stimulation was -2.3% (inactive).
For `Cc1cc(CC(=O)O)c(C)n1-c1ccc(Cl)cc1`, the insulin secretion stimulation was 2.3% (inactive).
For `CCOC(=O)C(C#N)=C(c1ccccc1)c1ccccc1`, the insulin secretion stimulation was 6.6% (inactive).
With `CC1CCCCN1CCCOC(=O)c1ccc(OC2CCCCC2)cc1` (stereo not drawn) the insulin secretion stimulation was 12.4% (inactive).
With `NC(=S)N/N=C/c1cccnc1` the insulin secretion stimulation was -0.8% (inactive).
With `C[C@@H](N)C(=O)O` the insulin secretion stimulation was -2.7% (inactive).
In the case of `C[N+]1(CC2COC(c3ccccc3)(c3ccccc3)O2)CCCCC1` (stereo not drawn), the insulin secretion stimulation is reported as 6.4% (inactive).
For `O=C(O)CNC(=O)c1ccccc1`, the insulin secretion stimulation was -1.9% (inactive).
In the case of `CC(CSC(=O)c1ccccc1)C(=O)N1C[C@@H](Sc2ccccc2)C[C@H]1C(=O)O` (stereo partly drawn), the insulin secretion stimulation is reported as 6.4% (inactive).
With `O=C(O)c1ccccc1S` the insulin secretion stimulation was -0.1% (inactive).
For `CC[N+](CC)(CC)CCOC(=O)C(C1CCCC1)C1CCCC1`, the insulin secretion stimulation was 0.5% (inactive).
For `O=C(O)[C@@H]1C(=CCO)O[C@@H]2CC(=O)N12`, the insulin secretion stimulation was 2.2% (inactive).
For `N[C@@H](Cc1cc(I)c(O)c(I)c1)C(=O)O`, the insulin secretion stimulation was -1% (inactive).
In the case of `Cc1cc(O)c(C)c(C)c1O`, the insulin secretion stimulation is reported as 1.3% (inactive).
With `CC(C)=CCC/C(C)=C/CC/C(C)=C/CCC(=O)OC/C=C(\C)CCC=C(C)C` the insulin secretion stimulation was 5.2% (inactive).
In the case of `O=C(/C=C/c1ccc(O)c(O)c1)O[C@@H]1C[C@@](OC(=O)/C=C/c2ccc(O)c(O)c2)(C(=O)O)C[C@@H](O)[C@@H]1O`, the insulin secretion stimulation is reported as -0.6% (inactive).
With `CCO[C@@H]1O[C@H](C(COCc2ccccc2)OCc2ccccc2)[C@H](OCc2ccccc2)[C@H]1O` (stereo partly drawn) the insulin secretion stimulation was 2.2% (inactive).

Assay: growth inhibition of GSK3B-pretreated HCT116 cells – cell-based, CellTiter-Glo, 0.2 to 20 µM (AID 1117336)
Conditions: HCT116 viability after GSK3B inhibitor, at 20 µM, hits give high values
For `NC(=O)CC[C@@H]1NC(=O)[C@H](Cc2ccccc2)NC(=O)[C@H](Cc2ccc(O)cc2)NC(=O)CCSSC[C@@H](C(=O)N2CCC[C@H]2C(=O)N[C@@H](CCCN=C(N)N)C(=O)NCC(N)=O)NC(=O)[C@H](CC(N)=O)NC1=O`, the viability decrease was 8.4% (inactive).
With `NCCNc1ccc(NCCN)c2c1C(=O)c1ccncc1C2=O` the viability decrease was 67.3% (active).
In the case of `O=C(O)Cc1ccccc1Oc1ccc(Cl)cc1Cl`, the viability decrease is reported as -7.6% (inactive).
In the case of `Cc1ccc(C(C)C)c(O)c1`, the viability decrease is reported as -0.65% (inactive).
For `CCN1/C(=C/C=C/c2sc3ccccc3[n+]2CC)Sc2ccccc21`, the viability decrease was 99.1% (active).
With `CCc1cc2cc(OC)c(OC)cc2c(Cc2ccccc2)n1` the viability decrease was 46.2% (inactive).
In the case of `C=C(C)C(=O)OCC(O)CO` (stereo not drawn), the viability decrease is reported as 3% (inactive).
With `CCCCCCCCCCCC(=O)OCC(O)CO` (stereo not drawn) the viability decrease was -3.8% (inactive).
With `CN1CCN(C(=O)C2CCCCC2)CC1` the viability decrease was -2.7% (inactive).
With `CC(=O)O[C@H]1C[C@@H]2CC[C@H]3[C@H]4C[C@H]([N+]5(C)CCCCC5)[C@@H](OC(C)=O)[C@@]4(C)CC[C@@H]3[C@@]2(C)C[C@H]1[N+]1(C)CCCCC1` the viability decrease was -2.7% (inactive).
For `NS(=O)(=O)c1ccc(N2CCCCS2(=O)=O)cc1`, the viability decrease was -15.7% (inactive).
For `NC(=O)NS(=O)(=O)c1ccc(Cl)cc1`, the viability decrease was -3.8% (inactive).
In the case of `CCOC(=O)c1cccc(N)c1`, the viability decrease is reported as 4.6% (inactive).
For `CCCCCCCCCCCCCCCCCC(=O)[O][Al]`, the viability decrease was 2.3% (inactive).
With `C[C@H](CCC(=O)O)[C@H]1CC[C@H]2[C@@H]3CC[C@@H]4C[C@H](O)CC[C@]4(C)[C@@H]3C[C@H](O)[C@]12C` the viability decrease was 37.6% (inactive).
For `O=C(CCOCCOCCOCCOCCC(=O)Nc1c(I)cc(I)c(C(=O)O)c1I)Nc1c(I)cc(I)c(C(=O)O)c1I`, the viability decrease was -4.7% (inactive).
In the case of `CC(CC(C#N)(c1ccccc1)C(C)C)N(C)C` (stereo not drawn), the viability decrease is reported as -53.4% (inactive).
With `CNC(=O)c1cnn(-c2nc(N)c3ncn([C@@H]4O[C@H](CO)[C@@H](O)[C@H]4O)c3n2)c1` the viability decrease was 3.8% (inactive).
With `O=C(O)c1cc(=O)c2c3nc4ccccc4oc-3cc(=O)c2[nH]1` the viability decrease was 10.4% (inactive).
In the case of `Cc1oc(=O)oc1COC(=O)[C@@H]1N2C(=O)[C@@H](NC(=O)[C@H](N)c3ccccc3)[C@H]2SC1(C)C`, the viability decrease is reported as -11.1% (inactive).
With `CCCCCCCCCCCCCC[N+](C)(C)C` the viability decrease was 101% (active).
In the case of `COc1cc2c(cc1OC)CN(C(=O)[C@H](C)N[C@@H](CCc1ccccc1)C(=O)O)[C@H](C(=O)O)C2`, the viability decrease is reported as -9.2% (inactive).
In the case of `CCOC(=O)c1cccnc1`, the viability decrease is reported as -2.55% (inactive).
For `Cc1cc(CC(=O)O)c(C)n1-c1ccc(Cl)cc1`, the viability decrease was -14.4% (inactive).
With `CCOC(=O)C(C#N)=C(c1ccccc1)c1ccccc1` the viability decrease was -0.55% (inactive).
For `CC1CCCCN1CCCOC(=O)c1ccc(OC2CCCCC2)cc1` (stereo not drawn), the viability decrease was 21.7% (inactive).
In the case of `NC(=S)N/N=C/c1cccnc1`, the viability decrease is reported as 0.7% (inactive).
For `C[C@@H](N)C(=O)O`, the viability decrease was 9% (inactive).
For `C[N+]1(CC2COC(c3ccccc3)(c3ccccc3)O2)CCCCC1` (stereo not drawn), the viability decrease was 7.4% (inactive).
For `O=C(O)CNC(=O)c1ccccc1`, the viability decrease was -9.35% (inactive).
For `CC(CSC(=O)c1ccccc1)C(=O)N1C[C@@H](Sc2ccccc2)C[C@H]1C(=O)O` (stereo partly drawn), the viability decrease was -18.3% (inactive).
In the case of `O=C(O)c1ccccc1S`, the viability decrease is reported as 1% (inactive).
In the case of `CC[N+](CC)(CC)CCOC(=O)C(C1CCCC1)C1CCCC1`, the viability decrease is reported as 28.7% (inactive).
With `O=C(O)[C@@H]1C(=CCO)O[C@@H]2CC(=O)N12` the viability decrease was 16.4% (inactive).
For `N[C@@H](Cc1cc(I)c(O)c(I)c1)C(=O)O`, the viability decrease was -3.6% (inactive).
With `Cc1cc(O)c(C)c(C)c1O` the viability decrease was 4.5% (inactive).
With `CC(C)=CCC/C(C)=C/CC/C(C)=C/CCC(=O)OC/C=C(\C)CCC=C(C)C` the viability decrease was -4.2% (inactive).
For `O=C(/C=C/c1ccc(O)c(O)c1)O[C@@H]1C[C@@](OC(=O)/C=C/c2ccc(O)c(O)c2)(C(=O)O)C[C@@H](O)[C@@H]1O`, the viability decrease was -72.8% (inactive).
For `CCO[C@@H]1O[C@H](C(COCc2ccccc2)OCc2ccccc2)[C@H](OCc2ccccc2)[C@H]1O` (stereo partly drawn), the viability decrease was 15.1% (inactive).
